# From the supplement of paper PMC8728848
# Only a selection was taken, and the strongest signals are over-represented in it overall.
# B1: PP2A1 (Arabidopsis thaliana) (protein)
# chain: MFRNQDSKYLIPVQKEAPPVTTLPMKASTVKSPHNCEAILRDADPPISLSSVNLSEQLRSGVFLKPKKQIKYWVDERNSNCFMLFAKNLSITWSDDVNYWTWFTEKESPNENVEAVGLKNVCWLDITGKFDTRNLTPGIVYEVVFKVKLEDPAYGWDTPVNLKLVLPNGKEKPQEKKVSLRELPRYKWVDVRVGEFVPEKSAAGEITFSMYEHAAGVWKKGLSLKGVAIRPKQHHHHHH
# Key:
# Test in all cases: glycan array binding signal (z-score within array); higher = stronger binding
# Conditions in all cases: glycan notation: IUPAC condensed, linker removed
# [1] = target: Fuc(a1-2)Gal(b1-3)GlcNAc
# Outline: (§1)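 Columns mapping to the same glycan were averaged after glycan names were converted to IUPAC-condensed notation. The data come from 3228 arrays in the Consortium for Functional Glycomics database, limited to those with an available protein sequence. Binding is reported as a within-array Z-score averaged across arrays of one protein sequence and across linkers.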
# [2] = target: Fuc(a1-2)Gal(b1-4)GlcNAc(b1-3)Gal(b1-4)GlcNAc
# Outline: as §1
# [3] = target: Fuc(a1-2)[Gal(a1-3)]Gal(b1-4)Glc
# Outline: as §1
# [4] = target: Fuc(a1-2)[GalNAc(a1-3)]Gal(b1-4)GlcNAc(b1-3)Gal(b1-4)GlcNAc
# Outline: as §1
# [5] = target: Fuc(a1-2)[GalNAc(a1-4)]Gal(b1-4)GlcNAc
# Outline: as §1
# [6] = target: Gal(a1-2)Gal
# Outline: as §1
# [7] = target: Gal(a1-3)Gal(b1-4)[Fuc(a1-3)]GlcNAc(b1-2)Man(a1-3)[Gal(a1-3)Gal(b1-4)[Fuc(a1-3)]GlcNAc(b1-2)Man(a1-6)]Man(b1-4)GlcNAc(b1-4)GlcNAc
# Outline: as §1
# [8] = target: Gal(b1-3)[Fuc(a1-4)]GlcNAc(b1-2)Man(a1-3)[Gal(b1-3)[Fuc(a1-4)]GlcNAc(b1-2)Man(a1-6)]Man(b1-4)GlcNAc(b1-4)[Fuc(a1-6)]GlcNAc
# Outline: as §1
# [9] = target: Gal(b1-4)GalNAc(a1-3)[Fuc(a1-2)]Gal(b1-4)GlcNAc
# Outline: as §1
# [10] = target: Gal(b1-4)Glc6S
# Outline: as §1
# [11] = target: Gal(b1-4)GlcNAc(b1-2)Man(a1-3)[Man(a1-6)]Man(b1-4)GlcNAc(b1-4)GlcNAc
# Outline: as §1
# [12] = target: Gal(b1-4)GlcNAc(b1-2)Man(a1-6)Man(b1-4)GlcNAc(b1-4)GlcNAc
# Outline: as §1
# [13] = target: Gal(b1-4)GlcNAc(b1-3)Gal(b1-4)GlcNAc(b1-3)Gal(b1-4)GlcNAc
# Outline: as §1
# [14] = target: Gal(b1-4)GlcNAc(b1-6)Gal(b1-4)GlcNAc(b1-6)GalNAc
# Outline: as §1
# [15] = target: Gal3S(b1-4)Glc6S
# Outline: as §1
# [16] = target: Gal3S(b1-4)GlcNAc6S
# Outline: as §1
# [17] = target: GalNAc(a1-3)GalNAc
# Outline: as §1
# [18] = target: GalNAc(b1-3)Gal
# Outline: as §1
# [19] = target: GalNAc(b1-3)GalNAc
# Outline: as §1
# [20] = target: GlcNAc(b1-3)Gal(b1-4)GlcNAc(b1-3)Gal(b1-4)GlcNAc
# Outline: as §1
# [21] = target: GlcNAc(b1-4)GlcNAc(b1-4)GlcNAc
# Outline: as §1
# [22] = target: Man(a1-2)Man(a1-2)Man(a1-6)[Man(a1-3)]Man
# Outline: as §1
# [23] = target: Man(a1-2)Man(a1-3)[Man(a1-2)Man(a1-6)]Man
# Outline: as §1
# [24] = target: Man(a1-2)Man(a1-3)[Man(a1-6)]Man(a1-6)[Man(a1-2)Man(a1-3)]Man(b1-4)GlcNAc(b1-4)GlcNAc
# Outline: as §1
# [25] = target: Man(a1-2)Man(a1-6)[Man(a1-3)]Man(a1-6)[Man(a1-2)Man(a1-2)Man(a1-3)]Man(b1-4)GlcNAc(b1-4)GlcNAc
# Outline: as §1
# [26] = target: Man(a1-3)[Man(a1-6)]Man(a1-6)[Man(a1-2)Man(a1-3)]Man(b1-4)GlcNAc(b1-4)GlcNAc
# Outline: as §1
# [27] = target: Man(a1-3)[Man(a1-6)]Man(a1-6)[Man(a1-3)]Man(b1-4)GlcNAc(b1-4)GlcNAc
# Outline: as §1
# [28] = target: Man(a1-3)[Man(a1-6)]Man(b1-4)GlcNAc(b1-4)GlcNAc
# Outline: as §1
# [29] = target: Neu5Ac(a2-3)Gal(b1-3)[Fuc(a1-4)]GlcNAc(b1-3)Gal(b1-3)[Fuc(a1-4)]GlcNAc
# Outline: as §1
# [30] = target: Neu5Ac(a2-3)Gal(b1-3)[Neu5Ac(a2-6)]GalNAc
# Outline: as §1
# [31] = target: Neu5Ac(a2-3)Gal(b1-4)[Fuc(a1-3)]GlcNAc(b1-6)[Gal(b1-3)]GalNAc
# Outline: as §1
# [32] = target: Neu5Ac(a2-3)Gal(b1-4)[Fuc(a1-3)]GlcNAc(b1-6)[Neu5Ac(a2-3)Gal(b1-3)]GalNAc
# Outline: as §1
# [33] = target: Neu5Ac(a2-3)Gal6S(b1-4)GlcNAc
# Outline: as §1
# [34] = target: Neu5Ac(a2-8)Neu5Ac(a2-3)[GalNAc(b1-4)]Gal(b1-4)Glc
# Outline: as §1
# [35] = target: Neu5Ac(a2-8)Neu5Ac(a2-8)Neu5Ac(a2-3)Gal(b1-4)Glc
# Outline: as §1
binder,measurement,setting,value
B1,glycan array binding signal (z-score),[1],-0.319
same,glycan array binding signal (z-score),[2],-0.347
same,glycan array binding signal (z-score),[3],-0.572
same,glycan array binding signal (z-score),[4],-0.018
same,glycan array binding signal (z-score),[5],-0.398
same,glycan array binding signal (z-score),[6],-0.291
same,glycan array binding signal (z-score),[7],-0.011
same,glycan array binding signal (z-score),[8],1.34
same,glycan array binding signal (z-score),[9],-0.498
same,glycan array binding signal (z-score),[10],0.116
same,glycan array binding signal (z-score),[11],2.93
same,glycan array binding signal (z-score),[12],0.362
same,glycan array binding signal (z-score),[13],-0.223
same,glycan array binding signal (z-score),[14],0.051
same,glycan array binding signal (z-score),[15],0.405
same,glycan array binding signal (z-score),[16],0.165
same,glycan array binding signal (z-score),[17],-0.698
same,glycan array binding signal (z-score),[18],-0.293
same,glycan array binding signal (z-score),[19],-0.497
same,glycan array binding signal (z-score),[20],-0.708
same,glycan array binding signal (z-score),[21],2.52
same,glycan array binding signal (z-score),[22],0.03
same,glycan array binding signal (z-score),[23],0.174
same,glycan array binding signal (z-score),[24],3.07
same,glycan array binding signal (z-score),[25],2.69
same,glycan array binding signal (z-score),[26],2.97
same,glycan array binding signal (z-score),[27],3.55
same,glycan array binding signal (z-score),[28],2.85
same,glycan array binding signal (z-score),[29],0.594
same,glycan array binding signal (z-score),[30],0.432
same,glycan array binding signal (z-score),[31],-0.268
same,glycan array binding signal (z-score),[32],-0.091
same,glycan array binding signal (z-score),[33],0.07
same,glycan array binding signal (z-score),[34],0.265
same,glycan array binding signal (z-score),[35],0.006
